# In PubChem BioAssay (EPA / NIEHS):
# “And” between values parts separate entries of the source, which are not always exact repeats. Identical values can stand only once. Records with an inconclusive call do not appear. Where a structure was tested more than once in an assay, its records may differ in their call. The source made the active and inactive calls. Rule for the calls, unless noted: active = hit-call score of the fitted dose curve at least 0.9, where 1 is the maximum; inactive = score below 0.9.
# Key:
# [1] = target: Glucocorticoid receptor (Homo sapiens) (UniProt P04150); test: ATG_GR_TRANS: Attagene TRANS-FACTORIAL HepG2 Assay for human Glucocorticoid Receptor (GR) (AID 2282978; active = hit-call score of the fitted dose curve at least 0.9, where 1 is the maximum;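 note: activators score as hits since higher reporter transcript over DMSO is fitted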); settings: HepG2 Attagene TRANS GR reporter, mRNA transcription
# In short: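 HepG2 cells transiently transfected with multiplexed reporter units in which chimeric NR-GAL4 proteins drive GAL4-UAS reporters; 24 h compound exposure. Reporter mRNA measured by RT-PCR, 6-FAM labelling, HpaI digestion and capillary electrophoresis; gain-of-signal fitted versus DMSO.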
# [2] = target: Bile acid receptor (Homo sapiens) (UniProt Q96RI1); test: ATG_FXR_TRANS: Attagene TRANS-FACTORIAL HepG2 Assay for Farnesoid X Receptor (FXR) (AID 2282979; active = hit-call score of the fitted dose curve at least 0.9, where 1 is the maximum;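 note: hits raise reporter mRNA above DMSO so AC50 marks FXR activation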); settings: HepG2 Attagene TRANS FXR-GAL4 reporter transcription
# In short: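 Reporter transcripts from transfected HepG2 cells were measured 24 h after dosing, using RT-PCR with capillary electrophoresis of 6-FAM-labelled fragments. The read-out reflects activity of exogenous FXR-Gal4 chimera on GAL4-UAS units, with induction relative to DMSO.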
# [3] = ATG_M_06_TRANS: Attagene TRANS-FACTORIAL HepG2 Assay for M06 Transcription Factor (Internal Marker) (AID 2282983; active = hit-call score of the fitted dose curve at least 0.9, where 1 is the maximum;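 note: reporter transcript level by RT-PCR then capillary electrophoresis fluorescence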); settings: HepG2 Attagene TRANS M06 internal marker reporter
# In short: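 Background-control reporter readout: after 24 h chemical exposure of transiently transfected HepG2 (GAL4-UAS reporter units), mRNA quantified by RT-PCR with fluorescent labeling and capillary electrophoresis. Gain-of-signal fitting against DMSO baseline.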
# [4] = ATG_M_32_TRANS: Attagene TRANS-FACTORIAL HepG2 Assay for M32 Transcription Factor (Internal Marker) (AID 2282984; active = hit-call score of the fitted dose curve at least 0.9, where 1 is the maximum;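 note: transcript level of a background control reporter unit measured by RT-PCR and capillary electrophoresis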); settings: HepG2 Attagene TRANS M32 internal marker reporter
# In short: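 Cell-based TRANS-format assay in HepG2: exogenous chimeric GAL4 reporter units transiently expressed, compounds applied 24 h. Reporter mRNA detected by RT-PCR plus capillary electrophoresis; this readout is an internal background marker.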
# [5] = target: Transcriptional activator Myb (Homo sapiens) (UniProt P10242); test: ATG_Myb_CIS: Attagene CIS-FACTORIAL HepG2 Assay for human Myeloblastosis (Myb) Proto-Oncogene Transcription Factor (AID 2282986); settings: HepG2 Attagene CIS-FACTORIAL Myb reporter transcription; actives raise or lower the signal
# In short: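 HepG2 cells were transiently transfected with cis-regulated multiple reporter transcription units reflecting endogenous Myb activity, then exposed to compound for 24 hours. Reporter mRNA was measured by RT-PCR with capillary electrophoresis; bidirectional fitting versus DMSO baseline.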
# [6] = target: Nuclear respiratory factor 1 (Homo sapiens) (UniProt Q16656); test: ATG_NRF1_CIS: Attagene CIS-FACTORIAL HepG2 Assay for human Nuclear Respiratory Factor 1 (NRF1) Orphan Gene (AID 2282987); settings: HepG2 NRF1 cis-element reporter, Attagene multiplex; actives raise or lower the signal
# In short: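 HepG2 cells transiently transfected with multiple reporter transcription units under cis-regulatory promoter control, so endogenous transcription-factor activity is read. After 24 h compound exposure, reporter mRNA quantified by RT-PCR, fluorescent labelling, HpaI digestion and capillary electrophoresis; bidirectional fitting versus DMSO.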
# [7] = ATG_NFI_CIS: Attagene CIS-FACTORIAL HepG2 Assay for human Nuclear Factor I (NFI) (AID 2282989); settings: HepG2 cis-regulatory reporter, NFI response element transcription; actives raise or lower the signal
# In short: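 Multiplexed cis-reporter system in human HepG2 cells reports native TF activity as reporter mRNA induction 24 h post-dose. Fragments labelled with 6-FAM, HpaI-digested and resolved by capillary electrophoresis; activity fitted both directions versus DMSO.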
# [8] = target: Myc proto-oncogene protein (Homo sapiens) (UniProt P01106); test: ATG_Myc_CIS: Attagene CIS-FACTORIAL HepG2 Assay for human Myelocytomatosis (Myc) Proto-Oncogene Transcription Factor (AID 2282990); settings: HepG2, Attagene cis-reporter transcription factor activity; actives raise or lower the signal
# In short: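 After 24 h chemical treatment of HepG2 cells carrying multiplexed cis-regulated reporter constructs, reporter transcripts quantified by RT-PCR and capillary electrophoresis of fluorescent fragments. Gain or loss fitted against DMSO baseline.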
# [9] = ATG_Oct_MLP_CIS: Attagene CIS-FACTORIAL HepG2 Assay for human Octamer-Binding Transcription Factor (Oct) (AID 2282993); settings: HepG2 Attagene cis-factorial Oct reporter, mRNA; actives raise or lower the signal
# In short: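 After 24 h compound exposure, transfected HepG2 cells were lysed for total RNA; reporter-specific cDNA was PCR-amplified, fluorescently labelled and sized by capillary electrophoresis. Bidirectional curve fitting used DMSO as baseline.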
# [10] = target: Cellular tumor antigen p53 (Homo sapiens) (UniProt P04637); test: ATG_p53_CIS: Attagene CIS-FACTORIAL HepG2 Assay for human p53 Transcription Factor (AID 2282994); settings: HepG2 p53 cis-element reporter, Attagene mRNA; actives raise or lower the signal
# In short: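 Steps: transfect HepG2 with multiplexed cis reporter constructs; dose chemicals 24 h; extract RNA, reverse-transcribe, PCR-amplify reporter sequences; FAM-label, HpaI-digest, resolve fragments by CE. Activity fitted both directions relative to DMSO.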
# [11] = BSK_3C_TissueFactor: BioMAP Diversity Plus: 3C Assay for Tissue Factor Biomarker Activity (AID 2282997); settings: BioMAP 3C HUVEC, tissue factor biomarker readout; actives raise or lower the signal
# In short: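 Tissue factor on primary human umbilical vein endothelium was read by ELISA 24 h after dosing, gain or loss relative to DMSO. Cytotoxicity ran alongside via SRB (0.1%, TCA-fixed, 560 nm).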
# [12] = BSK_3C_uPAR: BioMAP Diversity Plus: 3C Assay for Urokinase-type plasminogen activator receptor (uPAR) Biomarker Activity (AID 2282998); settings: BioMAP 3C HUVEC, uPAR biomarker ELISA; actives raise or lower the signal
# In short: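 Values derive from bidirectional curve fitting relative to DMSO, which served as baseline of activity. uPAR was measured by ELISA in human umbilical vein endothelial primary cultures 24 h after compound addition.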
# [13] = BSK_3C_VCAM1: BioMAP Diversity Plus: 3C Assay for Vascular cell adhesion molecule 1 (VCAM1) Biomarker Activity (AID 2282999); settings: BioMAP 3C HUVEC, VCAM1 ELISA, cytokine-stimulated; actives raise or lower the signal
# In short: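 Activity fitted in both directions relative to DMSO, with ELISA measurement of the surface marker on primary HUVEC (3C) at 24 h post-treatment; parallel SRB staining (0.1% SRB, TCA-fixed, 560 nm) flagged overt cytotoxicity.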
# [14] = target: Oxysterols receptor LXR-alpha (Homo sapiens) (UniProt Q13133); test: ATG_LXRa_TRANS: Attagene TRANS-FACTORIAL HepG2 Assay for human Liver X Receptor alpha (LXRa) (AID 2282980; active = hit-call score of the fitted dose curve at least 0.9, where 1 is the maximum); settings: HepG2 Attagene TRANS reporter, LXRa transactivation
# In short: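 Chemical-induced reporter mRNA measured by RT-PCR with fluorescent labelling and capillary electrophoresis after 24 h dosing of transiently transfected HepG2 cells expressing exogenous NR-Gal4 chimeras; increases scored against DMSO baseline.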
# [15] = target: Oxysterols receptor LXR-beta (Homo sapiens) (UniProt P55055); test: ATG_LXRb_TRANS: Attagene TRANS-FACTORIAL HepG2 Assay for human Liver X Receptor beta (LXRb) (AID 2282981; active = hit-call score of the fitted dose curve at least 0.9, where 1 is the maximum); settings: HepG2 Attagene TRANS GAL4-LXRb reporter, mRNA
# In short: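 After 24 h of chemical treatment, transfected HepG2 cells yield total RNA; reporter cDNA is PCR-amplified, FAM-labelled, HpaI-cut and run on capillary electrophoresis. Signal reflects chimeric LXRb-Gal4 activity on GAL4-UAS reporters.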
# [16] = target: Hepatocyte nuclear factor 4-alpha (Homo sapiens) (UniProt P41235); test: ATG_HNF4a_TRANS: Attagene TRANS-FACTORIAL HepG2 Assay for human Hepatocyte Nuclear Factor 4 alpha (HNF4a) (AID 2282982; active = hit-call score of the fitted dose curve at least 0.9, where 1 is the maximum); settings: HepG2 HNF4a transactivation reporter, mRNA readout
# In short: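 Multiplexed reporter assay: transfected HepG2, 24 h exposure, total RNA → oligo(dT) RT → PCR → 6-FAM extension → HpaI digest → CE fluorescence. DMSO = negative control.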
# [17] = target: Nuclear receptor subfamily 4 group A member 2 (Homo sapiens) (UniProt P43354); test: ATG_NURR1_TRANS: Attagene TRANS-FACTORIAL HepG2 Assay for human Nuclear Receptor Related Protein 1 (NURR1) (AID 2282985; active = hit-call score of the fitted dose curve at least 0.9, where 1 is the maximum); settings: HepG2 Attagene TRANS reporter, mRNA readout
# In short: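 Measures transcriptional activation by an exogenous NR-Gal4 chimera in transfected HepG2 liver cells. After 24 h, reporter RNA is reverse-transcribed, amplified and resolved by capillary electrophoresis; DMSO defines baseline.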
# [18] = ATG_NRF2_ARE_CIS: Attagene CIS-FACTORIAL HepG2 Assay for human Nuclear Factor Erythroid 2 Related Factor 2 (NFR2) response to Antioxidant Response Elements (ARE) (AID 2282992); settings: HepG2 Attagene ARE/NRF2 reporter, transcription factor activity; actives raise or lower the signal;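 for AC50: reporter mRNA level measured by RT-PCR and capillary electrophoresis fluorescence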
# In short: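 Endogenous transcription factor activity in human liver HepG2 cells is tracked via a cis-element-driven reporter within a multiplexed set. mRNA induction is read by RT-PCR and capillary electrophoresis after 24 h, with DMSO as baseline.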
# [19] = ATG_NF_kB_CIS: Attagene CIS-FACTORIAL HepG2 Assay for human Nuclear Factor Kappa B (NF-kB) (AID 2282991); settings: HepG2 Attagene cis-factorial NF-kB reporter mRNA; actives raise or lower the signal
# In short: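 HepG2 cells transiently transfected with multiplexed cis-element reporter units measuring endogenous transcription factor activity; reporter mRNA read 24 h after dosing by RT-PCR, fluorescent labelling, HpaI digestion and capillary electrophoresis. Bidirectional fit against DMSO baseline.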
# Chain of Myc proto-oncogene protein (Homo sapiens) (P01106 whole entry, looked up, the tested form may be a part): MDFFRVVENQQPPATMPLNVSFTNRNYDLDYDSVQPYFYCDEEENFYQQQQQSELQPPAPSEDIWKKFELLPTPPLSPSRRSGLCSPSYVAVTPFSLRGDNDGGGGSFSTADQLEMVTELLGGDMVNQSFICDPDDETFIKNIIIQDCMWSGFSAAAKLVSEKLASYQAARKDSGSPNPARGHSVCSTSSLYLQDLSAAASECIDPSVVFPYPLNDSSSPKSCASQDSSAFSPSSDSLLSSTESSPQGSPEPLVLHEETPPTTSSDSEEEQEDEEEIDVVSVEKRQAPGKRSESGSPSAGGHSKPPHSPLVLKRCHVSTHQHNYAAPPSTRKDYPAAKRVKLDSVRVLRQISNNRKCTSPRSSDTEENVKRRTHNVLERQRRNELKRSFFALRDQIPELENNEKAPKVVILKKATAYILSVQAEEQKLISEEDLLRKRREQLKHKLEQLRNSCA
# Chain of Glucocorticoid receptor (Homo sapiens) (P04150 whole entry, looked up, the tested form may be a part): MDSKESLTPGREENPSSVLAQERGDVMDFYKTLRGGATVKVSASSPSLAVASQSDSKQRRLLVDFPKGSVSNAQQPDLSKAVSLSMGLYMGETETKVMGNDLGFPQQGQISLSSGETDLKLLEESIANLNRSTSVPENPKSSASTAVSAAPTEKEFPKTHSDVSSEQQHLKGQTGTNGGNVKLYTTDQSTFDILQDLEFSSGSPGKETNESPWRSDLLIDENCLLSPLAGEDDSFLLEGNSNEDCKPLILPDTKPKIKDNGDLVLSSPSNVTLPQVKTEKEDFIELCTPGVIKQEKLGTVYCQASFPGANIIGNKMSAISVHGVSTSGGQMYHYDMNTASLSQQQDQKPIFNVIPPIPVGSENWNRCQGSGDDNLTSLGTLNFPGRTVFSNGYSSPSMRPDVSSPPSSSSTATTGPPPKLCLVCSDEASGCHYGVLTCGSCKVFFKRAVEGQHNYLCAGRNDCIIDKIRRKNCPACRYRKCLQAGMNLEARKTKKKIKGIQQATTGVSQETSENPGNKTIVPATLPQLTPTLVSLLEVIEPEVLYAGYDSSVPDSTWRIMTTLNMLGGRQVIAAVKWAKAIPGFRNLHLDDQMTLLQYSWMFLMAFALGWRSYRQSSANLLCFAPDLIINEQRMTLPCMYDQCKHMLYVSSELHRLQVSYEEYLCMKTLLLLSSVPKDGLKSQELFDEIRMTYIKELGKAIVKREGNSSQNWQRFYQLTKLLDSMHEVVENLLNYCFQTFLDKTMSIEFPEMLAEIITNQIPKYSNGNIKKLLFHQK
# Chain of Oxysterols receptor LXR-beta (Homo sapiens) (P55055 whole entry, looked up, the tested form may be a part): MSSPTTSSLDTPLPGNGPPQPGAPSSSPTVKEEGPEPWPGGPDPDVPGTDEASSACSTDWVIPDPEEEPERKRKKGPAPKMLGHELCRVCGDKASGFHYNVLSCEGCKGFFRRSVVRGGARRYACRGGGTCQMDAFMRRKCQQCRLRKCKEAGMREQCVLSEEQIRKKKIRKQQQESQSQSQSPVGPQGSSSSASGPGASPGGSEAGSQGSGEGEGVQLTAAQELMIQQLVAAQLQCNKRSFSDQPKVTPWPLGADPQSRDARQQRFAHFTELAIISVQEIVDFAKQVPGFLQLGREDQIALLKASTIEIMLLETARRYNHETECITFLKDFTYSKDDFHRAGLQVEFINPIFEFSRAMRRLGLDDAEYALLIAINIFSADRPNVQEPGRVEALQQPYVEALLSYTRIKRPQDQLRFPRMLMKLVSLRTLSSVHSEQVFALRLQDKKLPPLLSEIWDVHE
# Chain of Bile acid receptor (Homo sapiens) (Q96RI1 whole entry, looked up, the tested form may be a part): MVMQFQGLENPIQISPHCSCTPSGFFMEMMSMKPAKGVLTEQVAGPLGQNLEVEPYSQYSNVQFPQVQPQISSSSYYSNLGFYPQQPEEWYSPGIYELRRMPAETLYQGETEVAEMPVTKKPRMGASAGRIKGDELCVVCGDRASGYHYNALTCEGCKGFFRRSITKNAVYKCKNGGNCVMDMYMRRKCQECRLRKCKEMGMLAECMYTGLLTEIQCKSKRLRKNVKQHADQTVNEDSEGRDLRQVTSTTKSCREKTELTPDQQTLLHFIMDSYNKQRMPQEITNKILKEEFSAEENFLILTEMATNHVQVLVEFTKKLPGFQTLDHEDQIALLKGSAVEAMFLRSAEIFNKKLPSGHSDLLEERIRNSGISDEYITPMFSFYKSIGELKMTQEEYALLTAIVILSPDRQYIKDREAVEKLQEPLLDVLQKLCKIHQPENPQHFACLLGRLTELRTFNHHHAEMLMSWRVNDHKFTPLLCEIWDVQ
# Chain of Nuclear respiratory factor 1 (Homo sapiens) (Q16656 whole entry, looked up): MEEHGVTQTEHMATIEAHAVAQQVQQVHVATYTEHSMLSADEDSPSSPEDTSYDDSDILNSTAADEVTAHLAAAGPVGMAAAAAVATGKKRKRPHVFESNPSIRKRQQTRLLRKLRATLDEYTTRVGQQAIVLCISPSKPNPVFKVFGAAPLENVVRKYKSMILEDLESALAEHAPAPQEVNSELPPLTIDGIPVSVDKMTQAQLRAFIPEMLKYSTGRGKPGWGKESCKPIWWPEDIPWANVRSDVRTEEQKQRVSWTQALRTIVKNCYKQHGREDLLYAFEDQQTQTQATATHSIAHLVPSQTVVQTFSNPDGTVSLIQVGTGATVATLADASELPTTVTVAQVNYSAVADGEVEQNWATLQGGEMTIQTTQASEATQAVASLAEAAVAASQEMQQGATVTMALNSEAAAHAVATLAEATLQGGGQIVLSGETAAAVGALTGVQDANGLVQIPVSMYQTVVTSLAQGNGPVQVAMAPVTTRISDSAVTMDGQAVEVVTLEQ
# Chain of Transcriptional activator Myb (Homo sapiens) (P10242 whole entry, looked up): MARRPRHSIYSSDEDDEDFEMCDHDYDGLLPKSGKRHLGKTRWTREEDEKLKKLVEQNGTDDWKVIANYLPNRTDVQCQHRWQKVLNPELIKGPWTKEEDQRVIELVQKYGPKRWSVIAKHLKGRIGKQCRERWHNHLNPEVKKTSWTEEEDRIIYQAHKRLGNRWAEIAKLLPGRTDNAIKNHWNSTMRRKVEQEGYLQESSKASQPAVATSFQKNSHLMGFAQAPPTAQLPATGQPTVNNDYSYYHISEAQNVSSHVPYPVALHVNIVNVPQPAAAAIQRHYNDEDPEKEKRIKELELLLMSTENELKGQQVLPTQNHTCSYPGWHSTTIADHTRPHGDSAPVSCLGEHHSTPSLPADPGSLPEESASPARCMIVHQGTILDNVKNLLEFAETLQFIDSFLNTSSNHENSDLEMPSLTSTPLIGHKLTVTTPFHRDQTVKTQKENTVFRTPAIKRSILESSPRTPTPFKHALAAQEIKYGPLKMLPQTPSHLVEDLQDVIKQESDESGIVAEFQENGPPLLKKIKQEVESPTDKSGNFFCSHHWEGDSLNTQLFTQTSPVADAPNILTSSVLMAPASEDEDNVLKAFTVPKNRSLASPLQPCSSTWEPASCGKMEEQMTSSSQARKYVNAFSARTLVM
# Chain of Oxysterols receptor LXR-alpha (Homo sapiens) (Q13133 whole entry, looked up, the tested form may be a part): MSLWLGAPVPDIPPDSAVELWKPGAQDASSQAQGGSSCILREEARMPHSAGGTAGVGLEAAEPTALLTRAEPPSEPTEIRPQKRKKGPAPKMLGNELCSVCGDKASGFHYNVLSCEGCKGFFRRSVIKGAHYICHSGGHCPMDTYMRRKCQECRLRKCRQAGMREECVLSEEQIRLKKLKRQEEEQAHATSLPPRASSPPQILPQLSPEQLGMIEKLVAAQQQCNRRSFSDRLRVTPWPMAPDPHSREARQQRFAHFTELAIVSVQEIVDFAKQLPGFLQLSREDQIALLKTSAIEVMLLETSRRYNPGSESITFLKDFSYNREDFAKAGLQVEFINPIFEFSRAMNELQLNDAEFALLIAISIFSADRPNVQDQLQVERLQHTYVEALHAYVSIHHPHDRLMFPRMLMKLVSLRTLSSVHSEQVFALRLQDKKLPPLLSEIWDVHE
# Chain of Cellular tumor antigen p53 (Homo sapiens) (P04637 whole entry, looked up, the tested form may be a part): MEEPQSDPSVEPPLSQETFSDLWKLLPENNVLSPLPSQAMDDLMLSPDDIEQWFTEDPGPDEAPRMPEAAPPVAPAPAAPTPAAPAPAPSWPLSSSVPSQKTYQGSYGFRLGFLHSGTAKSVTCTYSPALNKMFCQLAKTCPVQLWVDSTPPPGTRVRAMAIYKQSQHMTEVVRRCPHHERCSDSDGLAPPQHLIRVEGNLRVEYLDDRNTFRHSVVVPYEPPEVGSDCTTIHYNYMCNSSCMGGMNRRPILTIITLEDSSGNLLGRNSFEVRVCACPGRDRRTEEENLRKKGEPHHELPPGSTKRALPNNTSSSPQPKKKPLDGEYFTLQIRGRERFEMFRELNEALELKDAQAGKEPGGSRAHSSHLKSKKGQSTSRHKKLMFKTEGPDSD
# Chain of Hepatocyte nuclear factor 4-alpha (Homo sapiens) (P41235 whole entry, looked up): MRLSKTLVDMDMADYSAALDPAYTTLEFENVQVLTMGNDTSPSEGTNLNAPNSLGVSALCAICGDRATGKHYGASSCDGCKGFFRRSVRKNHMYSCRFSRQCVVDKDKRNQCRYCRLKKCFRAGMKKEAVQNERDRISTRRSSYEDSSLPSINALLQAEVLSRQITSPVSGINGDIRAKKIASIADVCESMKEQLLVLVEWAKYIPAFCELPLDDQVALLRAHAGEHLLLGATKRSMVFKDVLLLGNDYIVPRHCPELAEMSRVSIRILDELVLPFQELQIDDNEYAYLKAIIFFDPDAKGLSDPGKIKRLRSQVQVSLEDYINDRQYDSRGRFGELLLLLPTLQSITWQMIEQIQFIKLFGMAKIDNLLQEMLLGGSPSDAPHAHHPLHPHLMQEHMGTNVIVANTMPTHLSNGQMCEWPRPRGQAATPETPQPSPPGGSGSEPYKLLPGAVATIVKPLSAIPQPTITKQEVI
structure (smiles),measurement,setting,value
CC1=C2C[C@H]3[C@@H](CC=C4C[C@@H](O)CC[C@@]43C)[C@@H]2CC[C@]12O[C@@H]1C[C@H](C)CN[C@H]1[C@H]2C,outcome,[1],inactive
same,outcome,[2],inactive
same,outcome,[3],inactive
same,outcome,[4],inactive
same,outcome,[5],inactive
same,outcome,[6],inactive
same,outcome,[7],inactive
same,outcome,[8],inactive
same,outcome,[9],inactive
same,outcome,[10],inactive
same,outcome,[11],inactive
same,outcome,[12],inactive
same,outcome,[13],inactive
O=C(O)C(F)(F)C(F)(F)C(F)(F)C(F)(F)C(F)(F)F,outcome,[1],inactive
same,outcome,[14],inactive
same,outcome,[16],inactive
same,outcome,[3],inactive
same,outcome,[17],inactive
same,outcome,[5],inactive
same,outcome,[6],inactive
same,outcome,[7],inactive
same,outcome,[8],inactive
same,outcome,[18],inactive
same,outcome,[9],inactive
same,outcome,[10],inactive
same,outcome,[11],inactive
same,outcome,[12],inactive
same,outcome,[13],inactive
O=C(O)C(F)(F)C(F)(F)C(F)(F)C(F)(F)C(F)(F)C(F)(F)C(F)(F)C(F)(F)F,outcome,[1],inactive
same,AC50,[2],151 µM (active) and 219 µM (active)
same,outcome,[2],inactive
same,outcome,[14],inactive
same,outcome,[15],inactive
same,outcome,[16],inactive
same,outcome,[3],inactive
same,outcome,[4],inactive
same,AC50,[17],38.9 µM (active) and 39.4 µM (active)
same,outcome,[5],inactive
same,outcome,[6],inactive
same,outcome,[7],inactive
same,outcome,[8],inactive
same,AC50,[18],50.9 µM (active) and 35.5 µM (active) and 13 µM (active)
same,AC50,[10],217 µM (active)
same,outcome,[10],inactive
same,AC50,[11],30 µM (active) and 46 µM (active)
same,outcome,[11],inactive
same,AC50,[12],25 µM (active) and 51.6 µM (active)
same,outcome,[12],inactive
same,AC50,[13],49.5 µM (active) and 30 µM (active)
same,outcome,[13],inactive
CC(c1ccc(O)cc1)(c1ccc(O)cc1)c1ccc(O)cc1,outcome,[1],inactive
same,AC50,[2],2.98 µM (active)
same,outcome,[3],inactive
same,outcome,[4],inactive
same,outcome,[5],inactive
same,AC50,[6],20.2 µM (active)
same,outcome,[7],inactive
same,outcome,[8],inactive
same,AC50,[19],18.9 µM (active)
same,AC50,[18],19.6 µM (active)
same,AC50,[9],11.1 µM (active)
same,AC50,[10],11.1 µM (active)
same,outcome,[11],inactive
same,AC50,[12],32.6 µM (active)
same,AC50,[13],29.8 µM (active)
c1ccc(-c2ccccc2)cc1,outcome,[1],inactive
same,outcome,[2],inactive
same,outcome,[4],inactive
same,outcome,[17],inactive
same,outcome,[5],inactive
same,outcome,[6],inactive
same,outcome,[7],inactive
same,outcome,[8],inactive
same,outcome,[19],inactive
same,AC50,[10],197 µM (active)
same,outcome,[11],inactive
same,outcome,[12],inactive
same,outcome,[13],inactive
CCC(=O)O[C@H]1CC[C@H]2[C@@H]3CCC4=CC(=O)CC[C@]4(C)[C@H]3CC[C@]12C,outcome,[1],inactive
same,AC50,[14],25.3 µM (active)
same,outcome,[14],inactive
same,AC50,[15],3.11 µM (active) and 25.7 µM (active)
same,outcome,[15],inactive
same,outcome,[16],inactive
same,outcome,[3],inactive
same,outcome,[4],inactive
same,outcome,[17],inactive
same,AC50,[5],164 µM (active)
same,outcome,[5],inactive
same,AC50,[6],122 µM (active)
same,outcome,[6],inactive
same,outcome,[7],inactive
same,AC50,[8],165 µM (active) and 163 µM (active)
same,outcome,[8],inactive
same,outcome,[19],inactive
same,AC50,[10],100 µM (active)
same,outcome,[10],inactive
same,AC50,[11],31.4 µM (active)
same,AC50,[12],24.9 µM (active)
same,AC50,[13],35.6 µM (active)
Clc1ccc(Cl)cc1,outcome,[1],inactive
same,outcome,[14],inactive
same,outcome,[15],inactive
same,outcome,[16],inactive
same,outcome,[3],inactive
same,outcome,[4],inactive
same,outcome,[17],inactive
same,outcome,[5],inactive
same,outcome,[6],inactive
same,outcome,[7],inactive
same,outcome,[8],inactive
same,outcome,[19],inactive
same,outcome,[18],inactive
same,outcome,[10],inactive
same,outcome,[11],inactive
same,outcome,[12],inactive
same,outcome,[13],inactive
